In PubChem BioAssay one finds z-score data, which are given here for twelve compounds.

This experiment in a line: modulators of HCV replicon luciferase signal, primary screen, HCV replication inhibitor project, Huh7 cells, luciferase reporter (AID 1109).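 Further: huh7 hepatoma cells harbouring a luciferase neomycin HCV replicon reporter; luciferase luminescence as measure of HCV replicon replication; test concentration not given here.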 The conditions noted are these: 48 h, higher = more signal. (In general: A replicon is a self-replicating genome or part of one, used to study replication in cells.)
As for `C[N+](C)(C)CCCCCCNC(=O)[C@@H]1C[C@@H]2C(=O)N[C@@H](Cc3ccccc3)C(=O)N2[C@@H]1c1ccc(O)cc1`, the z-score turned out to be 0.389.

The compound `CCCC=C(CCC)[C@@H](NS(=O)(=O)c1ccc(Cl)cc1)c1ccccc1` showed a z-score of -0.777.

On to `CO[C@H]1O[C@H](CO)[C@@H](OC(=O)Nc2ccc(C(F)(F)F)cc2)[C@H](OC(=O)Nc2ccccc2-c2ccccc2)[C@@H]1OC(=O)Nc1ccccc1-c1ccccc1`, for which the z-score is -2.79.

As to `CC(C)[C@@H](C(=O)O)n1cc(-c2ccccc2)nn1`, the z-score came out at 0.281.

For the compound `C=CCNC(=O)[C@@H]1[C@H]2C(=O)O[C@H](c3ccccc3)[C@H](c3ccccc3)N2[C@H](c2ccc(O)cc2)[C@@]12C(=O)Nc1ccc(C#CC3(O)CCCCCC3)cc12`, the z-score is -0.608.

In the case of `O=C1N(CCS(=O)(=O)c2ccccc2)c2ccccc2[C@@H]2OC(c3ccc(OCCCO)cc3)=N[C@]12CCS(=O)(=O)c1ccccc1`, the z-score came out at 0.182.

Take `CCOC(=O)C1=CC[C@@H](c2ccccc2)N(S(=O)(=O)c2ccc(C)cc2)[C@H]1C#N`: the z-score was -1.76.

For `COc1ccc([Si](C)(C)[C@H]2[C@H](CCO)O[C@@]3(C(=O)N(Cc4ccccc4)c4ccc(N(C=O)c5ccccc5)cc43)[C@@H]2C)cc1`, the z-score is -4.6.

`COc1cccc(C[C@H]2C[C@@H](CO[Si](C(C)C)(C(C)C)C(C)C)N3C(=O)[C@@]4(C(C)=O)O[C@@]23[C@@H]2C(=O)N(C)C(=O)[C@@H]24)c1` showed a z-score of -2.81.

`C=CC[C@@]1(C(=O)O)N=C(c2ccc(OCCCO)cc2)O[C@@H]1c1ccccc1CN=[N+]=[N-]` gave a z-score of -1.99.

`CCCCNC(=O)c1ccc(C#C[Si](C)(C)C)c(OC(C)=O)c1` gave a z-score of 0.93.

Consider `C=CCNC(=O)[C@H]1[C@@H]2C(=O)O[C@@H](c3ccccc3)[C@@H](c3ccccc3)N2[C@@H](c2ccc(O)cc2)[C@]12C(=O)Nc1ccc(C#CC3=CCCCC3)cc12`, for which the z-score was -1.83.
